# Reference: PubChem BioAssay (NCI)
# About 83,000 compounds went through this panel and 20% of them were active in at least one assay; those are over-represented in the sample as a whole.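 Plates (96-well) were seeded with cells, treated with compound at one concentration, and incubated for 48 hours before percent growth was determined.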 Unmarked numbers belong to inactive results. The source made the active and inactive calls. How the source made its calls: active means growth percent below 10; inactive means the rest.
# Key:
# Assay in all cases: NCI-60 one-dose screen, 48 h (100 = growth as untreated, 0 = no growth, -100 = all killed)
# K-562 leukemia = conditions: 10 µM unless noted
# MALME-3M melanoma = conditions: 10 µM unless noted
# RXF 393 renal = conditions: 10 µM unless noted
# SF-268 CNS = conditions: 10 µM unless noted
# SF-295 CNS = conditions: 10 µM unless noted
# SF-539 CNS = conditions: 10 µM unless noted
# UACC-257 melanoma = conditions: 10 µM unless noted
# M14 melanoma = conditions: 10 µM unless noted
# HCT-15 colon = conditions: 10 µM unless noted
# HT29 colon = conditions: 10 µM unless noted
# SNB-75 CNS = conditions: 10 µM unless noted
# SNB-19 CNS = conditions: 10 µM unless noted
# U251 CNS = conditions: 10 µM unless noted
# PC-3 prostate = conditions: 10 µM unless noted
# SK-MEL-5 melanoma = conditions: 10 µM unless noted
# UACC-62 melanoma = conditions: 10 µM unless noted
# LOX IMVI melanoma = conditions: 10 µM unless noted
# SK-MEL-28 melanoma = conditions: 10 µM
# SK-MEL-2 melanoma = conditions: 10 µM unless noted
# MDA-MB-231 breast = conditions: 10 µM unless noted
SMILES,growth (K-562 leukemia),growth (MALME-3M melanoma) [%],growth (RXF 393 renal),growth (SF-268 CNS),growth (SF-295 CNS),growth (SF-539 CNS),growth (UACC-257 melanoma),growth (M14 melanoma),growth (HCT-15 colon),growth (HT29 colon),growth (SNB-75 CNS),growth (SNB-19 CNS) [%],growth (U251 CNS),growth (PC-3 prostate),growth (SK-MEL-5 melanoma),growth (UACC-62 melanoma),growth (LOX IMVI melanoma),growth (SK-MEL-28 melanoma),growth (SK-MEL-2 melanoma),growth (MDA-MB-231 breast)
CC(=O)n1cc(-c2c[nH]c3ccccc23)c(-c2ccc(Cl)cc2)n1,94.3%,87.2,80.6%,86.5%,75.3%,81.7%,103%,76.1%,80.9%,95.9%,80.9%,112,74.9%,81.5%,78.8%,93.5%,86.8%,93.7%,97.6%,
Cn1c2c(c(=O)[nH]c1=O)NC1=C(C(=O)c3ccccc31)C1(C=C(O)c3ccccc31)N2 (stereo not given),112%,124,,103%,135%,107%,115%,96.8%,96.9%,113%,92.1%,114,103%,94.1%,111%,116%,94.1%,148%,107%,105%
CSc1nc2c(c(=O)n1C)N=C1c3ccccc3C(=O)C1C(c1ccccc1)N2 (stereo not given),32.9%,42.6,,81.7%,-10.6% (active),68%,102%,62.2%,,52.2%,50%,82.4,74.5%,64.9%,69.2%,107%,74.5%,72.5%,66.2%,82.8%
COC(=O)/C(=C\c1c(C)[nH]c2ccccc12)S(=O)(=O)c1ccccc1,14.4%,45.8,,2.87% (active),16.6%,-24.3% (active),29.4%,33.7%,23.8%,9.54% (active),-8.87% (active),19.1,25.7%,-1.81% (active),34.1%,,,16.6%,23.9%,90%
COc1ccc(/C=C2\N=C(c3ccccc3)N(c3ccc(-c4nc5ccc(C)cc5s4)cc3)C2=O)cc1,82.4%,94.6,99%,61.1%,75.5%,93.3%,111%,98.9%,82.1%,88.9%,69.9%,84.3,81.2%,63.1%,85.3%,73.2%,98.2%,114%,85.2%,
COc1nc2c(c(=O)n1C)N=C1c3ccccc3C(=O)C1C(c1ccccc1)N2 (stereo not given),74.8%,83.2,,85.3%,,93.7%,96.7%,82.9%,90.5%,104%,84.6%,91.7,89.2%,115%,88.7%,78.6%,83.4%,90.5%,81.2%,89.2%
N#C/C(=C\c1c(-c2ccccc2)[nH]c2ccccc12)C(=O)c1ccccc1,21.6%,70.9,,53.6%,37.1%,21.7%,61.6%,37.6%,42.1%,16.4%,16.8%,44.5,43.3%,44.5%,21.6%,36.3%,54.2%,55.4%,47.8%,71.3%
Nc1ccc(C2c3ccccc3Oc3ccccc32)cc1,82.3%,106,,102%,89%,111%,102%,107%,99.2%,99.3%,84.5%,105,93.3%,90%,,94.8%,90.8%,114%,110%,104%
CN(O)c1nc(N(C)O)nc(N2CCOCC2)n1,9.56% (active),48.5,,29.3%,-30.2% (active),38%,30%,16%,22.5%,23.7%,29.2%,32.8,31.5%,58.9%,34.2%,29.1%,,61.1%,62.6%,56%
Clc1ccc(Nc2scc3[n+]2CCC3)cc1,,95.9,,93.2%,94.5%,97.1%,94%,103%,93.4%,106%,94.3%,98.4,98%,89.2%,,87.3%,102%,100%,106%,95.9%
Cn1nc(C(F)(F)F)c(-c2ccc(Cl)c(C(F)(F)F)c2)c1-c1ccc(OCc2ccc(Cl)cc2)cc1O,,12.2,,26%,12.8%,34.4%,2.35% (active),35.4%,8.53% (active),20.4%,47.7%,19.2,0.822% (active),3.78% (active),,,5.24% (active),,1.95% (active),8.7% (active)
Cc1nn(-c2nc3ccccc3[nH]2)c2c1C(c1ccc(OCC(N)=O)cc1)CC(=O)N2 (stereo not given),,88.2,,96.4%,69.5%,100%,110%,80%,98%,,92.3%,103,110%,97.4%,,97.8%,109%,105%,107%,103%
O=C(c1ccccc1)N(CCc1ccc(Cl)cc1)C(=S)N(C(=O)c1ccccc1)c1ccccc1,58.3%,,,101%,109%,106%,102%,113%,93.8%,104%,104%,109,97%,85.7%,95.9%,94.5%,81.5%,119%,117%,107%
COc1ccc(-c2cn[nH]c2-c2cc(OC)c(OC)c(OC)c2)cc1OCc1ccccc1,,36.6,,27%,-1.63% (active),-19.8% (active),47.6%,10.7%,,84.9%,5.94% (active),,12%,22.4%,,21.8%,21.5%,48.5%,2.98% (active),46.1%
Cc1ccc(C(=O)c2oc3ccc4c(C)cc(=O)oc4c3c2C)cc1,11.7%,,37.2%,52.1%,4.06% (active),46.7%,-4.34% (active),42.5%,23%,14.3%,67.8%,41.4,18.6%,7.34% (active),-56.6% (active),29.4%,33.2%,51.4%,32.1%,46.8%
COc1ccc(-c2cn[nH]c2-c2ccc(OC)c(O)c2)cc1,,98.6,,77.9%,81.7%,76.9%,92.3%,,50%,94.3%,87.6%,76.5,63.1%,84%,,,59.5%,,42%,68.4%
O=C(Nc1ccc(-c2nc3ccc(NC(=O)c4ccc(Cl)cc4)cc3[nH]2)cc1)c1ccc(Cl)cc1,-1.36% (active),,-49% (active),43.7%,-68% (active),-68.2% (active),-15.8% (active),2.14% (active),32.1%,-58.1% (active),-31.6% (active),,2.01% (active),38.3%,9.75% (active),0.642% (active),-49.6% (active),7.47% (active),-33.9% (active),-0.679% (active)
CCc1ccc(CNCC(O)c2ccccc2)cc1 (stereo not given),22%,,61.6%,90.1%,,86.5%,93.1%,58.7%,43.9%,28.7%,61.8%,79.7,60%,52.7%,68.6%,84.5%,68.7%,74.7%,90.9%,47%
